Laboratory results: the supplement of paper PMC6555819

Columns and labels:
Assay in all cases: PBM binding z-score (relative to random genomic background probes); higher = stronger binding; sequences stand for … in GC…GCGATTGACAGCGTAGAATGAAGG
[1] = system: FXR:RXRa (NR concentration 270 nM, RXRa partner concentration 90 nM)
Summary of the method: (§1)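 Binding z-scores were set against random background probes. The data came from custom Agilent 4×180K protein-binding microarrays carrying double-stranded probes with 34-nt variable regions, incubated 1 h with ligand-free nuclear receptor dimers. Partner-specific antibodies detected binding, and scanned fluorescence was regression-normalized.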

[2] = system: LXRa:RXRa (NR concentration 270 nM, RXRa partner concentration 90 nM)
Summary of the method: as §1

[3] = system: LXRa homodimer (NR concentration 270 nM)
Summary of the method: as §1

[4] = system: LXRb:RXRa (NR concentration 270 nM, RXRa partner concentration 90 nM)
Summary of the method: as §1

[5] = system: LXRb homodimer (NR concentration 270 nM)
Summary of the method: as §1

[6] = system: PPARa:RXRa (NR concentration 270 nM, RXRa partner concentration 90 nM)
Summary of the method: as §1

[7] = system: PPARg:RXRa (NR concentration 180 nM, RXRa partner concentration 90 nM)
Summary of the method: as §1

[8] = system: PPARg:RXRa 270nM:90nM, anti-RXR (NR concentration 270 nM, RXRa partner concentration 90 nM)
Summary of the method: as §1

[9] = system: PPARg:RXRa 30nM:10nM, anti-RXR (NR concentration 30 nM, RXRa partner concentration 10 nM)
Summary of the method: as §1

[10] = system: PPARg:RXRa 90nM:30nM, anti-RXR (NR concentration 90 nM, RXRa partner concentration 30 nM)
Summary of the method: as §1

[11] = system: PPARg:RXRa DBDmut IVT, anti-RXR (DBD mutation: RXRa K156A/R161A, NR concentration 270 nM, RXRa partner concentration 90 nM)
Summary of the method: as §1

[12] = system: PPARg:RXRa IVT, anti-PPARg (NR concentration 270 nM, RXRa partner concentration 90 nM)
Summary of the method: as §1

[13] = system: PPARg DBDmut:RXRa IVT, anti-PPARg (DBD mutation: PPARg1 K132A/R137A, NR concentration 270 nM, RXRa partner concentration 90 nM)
Summary of the method: as §1

[14] = system: PPARg DBDmut IVT, anti-PPARg (DBD mutation: PPARg1 K132A/R137A, NR concentration 270 nM)
Summary of the method: as §1

[15] = system: PPARg homodimer (NR concentration 180 nM)
Summary of the method: as §1

[16] = system: PXR:RXRa (NR concentration 270 nM, RXRa partner concentration 90 nM)
Summary of the method: as §1

[17] = system: PXR homodimer (NR concentration 270 nM)
Summary of the method: as §1

[18] = system: RARa:RXR (NR concentration 270 nM, RXRa partner concentration 90 nM)
Summary of the method: as §1

[19] = system: RARa homodimer (NR concentration 270 nM)
Summary of the method: as §1

[20] = system: RARb:RXRa (NR concentration 270 nM, RXRa partner concentration 90 nM)
Summary of the method: as §1

| Sequence | PBM binding z-score [1] | PBM binding z-score [2] | PBM binding z-score [3] | PBM binding z-score [4] | PBM binding z-score [5] | PBM binding z-score [6] | PBM binding z-score [7] | PBM binding z-score [8] | PBM binding z-score [9] | PBM binding z-score [10] | PBM binding z-score [11] | PBM binding z-score [12] | PBM binding z-score [13] | PBM binding z-score [14] | PBM binding z-score [15] | PBM binding z-score [16] | PBM binding z-score [17] | PBM binding z-score [18] | PBM binding z-score [19] | PBM binding z-score [20] |
| --- | --- | --- | --- | --- | --- | --- | --- | --- | --- | --- | --- | --- | --- | --- | --- | --- | --- | --- | --- | --- |
| TCGAGTAGGTCAGGGGCATTCAGAATGGCGTCGA | 2.3 | 1.52 | -0.495 | 1.9 | -0.546 | 3.41 | 4.73 | 4.8 | 2.48 | 4.21 | 4.91 | 5.07 | -0.408 | -0.403 | 1.33 | 1.2 | -0.323 | 1.44 | -0.681 | 3.39 |
| ATCTCTAGGTAAGACTCAGATCAGTGAAGAACGC | 0.264 | 0.336 | 0.262 | -0.0617 | 0.692 | -0.153 | 0.264 | 0.0019 | 0.134 | 0.3 | 1.51 | 1.26 | -0.0293 | 0.583 | 0.669 | -0.381 | 0.314 | -0.0698 | 1.46 | -0.146 |
| TAGCCTAGGACATTGGGCCAGTATAGTACGCATC | -0.399 | -0.701 | -0.544 | -0.775 | -0.541 | -0.477 | 0.608 | -0.283 | -0.241 | -0.224 | -0.0779 | 0.309 | -0.136 | -0.693 | -0.568 | -0.674 | -0.291 | -0.557 | -0.0644 | -0.123 |
| CGAACTAGGTCATCCAGGGCAGTGAATACATTGA | 4.8 | 3.06 | 0.45 | 2.11 | -0.0808 | 5.08 | 7.91 | 6.54 | 4.15 | 5.95 | 8.06 | 8.48 | 5.35 | 1.78 | 2.66 | 2.66 | 1.95 | 2.47 | 0.454 | 4.29 |
| TCGAGTAGGTTAGTGGCATTCAGAATGGCGTCGA | -0.429 | -0.347 | -0.383 | -0.122 | -1.05 | 0.197 | -0.294 | 0.534 | 0.972 | 0.858 | 2.03 | 1.11 | -1.08 | -0.671 | 0.509 | -0.288 | -0.134 | -0.0955 | -0.37 | 0.0922 |
| ACTATTAGTTGACTTAGCGCAACCGATACGACGC | -0.246 | -0.156 | 0.033 | -0.0894 | 0.667 | -0.285 | 0.811 | 0.137 | 0.148 | 0.0233 | 0.0649 | 0.107 | 1.97 | 1.39 | -0.0684 | -0.103 | 0.0644 | -0.262 | 0.57 | 0.104 |
| AGTCAAAGTTCATCTAGGGAACGTAAGATATGCT | 6.67 | 5.95 | 4.72 | 3.68 | 1.64 | 4.69 | 6.38 | 6.34 | 3.44 | 5.6 | 0.178 | 2.78 | 1.05 | 1.04 | 1.73 | 4.88 | 4.28 | 3.41 | 1.1 | 4.92 |
| CGTCCAAGGTCAAGGTCATTGAAAGAGACTCGAA | 7.9 | 6.06 | 2.42 | 5.26 | 1.4 | 6.18 | 6.59 | 6.7 | 3.18 | 5.62 | 3.44 | 5.03 | 0.777 | -0.505 | 4.46 | 5.75 | 2.42 | 5.73 | 2.35 | 5.56 |
| CGTCCAAGGTCAATGGTCAGTGAAGAGATGACGG | 6.47 | 4.43 | 0.613 | 3.19 | 0.452 | 4.93 | 4.14 | 4.38 | 1.83 | 3.55 | 3.08 | 3.44 | 1.01 | -0.0239 | 2.84 | 3.33 | 1.16 | 3.98 | 0.654 | 5.08 |
| ATCTCTAGGTAATAGTTCAGTGAATCCCGAGGAT | 0.178 | 0.499 | 0.496 | 0.482 | 0.778 | 3.1 | 5.39 | 6.33 | 5.08 | 6.63 | 2.36 | 2.79 | 1.15 | 2.02 | 1.07 | 0.458 | 0.386 | 0.192 | 1.4 | 1.16 |
| TCTAGCAGGCCAAAGGGTCACTCAAGAGGTACGG | 2.46 | 2.67 | 0.121 | 2.6 | -0.592 | 3.89 | 3.36 | 4.84 | 3.5 | 4.89 | 1.61 | 2.45 | -0.396 | -0.432 | 2.19 | 2.95 | -0.0548 | 3.89 | 0.234 | 3.74 |
| TTACCAAGGTGGAGGTCGTTGATCCCTCTGTAGA | 1.68 | 1.96 | 0.12 | 1.66 | -0.0737 | 1.7 | 0.691 | 2.12 | 0.972 | 1.4 | -0.0945 | 0.927 | -0.0829 | 0.467 | 0.494 | 1.37 | -0.028 | 1.58 | -0.0306 | 0.92 |
| TCGAGTAGATTAGTCGGGGCATTCAGCCAACATA | -0.148 | -0.282 | -0.477 | 0.225 | -1.13 | -0.142 | -0.45 | 0.0888 | 0.947 | 0.374 | 0.609 | -0.356 | -0.764 | -0.113 | -0.53 | -0.262 | -0.468 | -0.389 | -0.665 | -0.416 |
| ATCTCTAGGTAAAGTCCAGTGAAAGATCGATAGA | 0.403 | 0.465 | 0.0712 | -0.241 | 1.11 | 0.175 | 0.232 | 0.48 | 0.421 | 0.165 | 2.45 | 1.54 | 1.13 | 0.971 | 0.584 | -0.13 | 0.187 | -0.113 | 0.971 | 0.414 |
| CCTACTGGGCCATCAGGTCATGGATATCAACGTT | 1.24 | 1.22 | 0.743 | 1.49 | -0.453 | 3.14 | 3.59 | 4.15 | 1.85 | 3.37 | 4.54 | 5.33 | 1.99 | 0.266 | 1.85 | 1.58 | 0.00422 | 2.45 | -0.165 | 2.31 |
| ATTCAAAGTTCACTAGGTAACGTAAGATTCAGCT | 4.73 | 5.45 | 4.42 | 3.08 | 1.71 | 4.44 | 5.64 | 5.28 | 2.03 | 4.25 | 2.64 | 4.4 | 1.68 | 2.19 | 2.66 | 3.71 | 3.03 | 2.9 | 2.06 | 4.61 |
| CCTTACGGGTCACTGACAGGTTATAGTATTTGGA | 5.25 | 4.01 | 0.456 | 3.4 | 0.163 | 4.95 | 4.75 | 4.34 | 1.8 | 2.96 | 3.44 | 3.9 | 0.845 | 0.452 | 2.3 | 3.46 | 0.317 | 4.47 | 0.728 | 3.93 |
| GCGACTGGGGCCTCAGCAGGTTACCATAACTTAA | -0.561 | -0.698 | -0.704 | -0.145 | -1.25 | -0.221 | -0.306 | -0.849 | -0.842 | -0.966 | -0.00241 | -0.47 | -1.2 | -1.98 | -0.186 | -0.277 | -0.863 | 0.0865 | -1.06 | 0.0626 |
